Source: the supplement of paper PMC10849652
The full data set covers some 8,800 targets. This sample favours those with a hit. About 0.5% of all pairs of compound and target were hits.

Assays:
Assay in all cases: log2 fold change, soluble protein after heating vs DMSO (PISA); higher = thermal stabilisation; K562 lysate, 10 uM; active = over 0.2 and 3.5 SD of the protein, either way, in both replicates (recomputed)
erlotinib = compound: C#Cc1cccc(Nc2ncnc3cc(OCCOC)c(OCCOC)cc23)c1 [erlotinib]
Outline: (§1)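 Quantification was by TMTpro 16plex LC-MS/MS with equalised channel sums, applied to the supernatant after 21,000xg for 90 min. Samples were crude K562 extract at 1 mg/mL protein in PBS pH 7.4 with 1 mM MgCl2, treated with 10 μM compound for 30 min, heated for 3 min across 48°C-58°C, pooled and brought to 0.5% NP-40 at 4°C. Values are log-two fold changes in thermal stability relative to solvent controls, from duplicates.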

[1] = compound: C/C(=N\NC(=O)C1=CC(=CC=C1)S(=O)(=O)N2CCOCC2)/C3=C(C=CC(=C3)Cl)O
Outline: as §1

[2] = compound: C1=CC(=CC=C1C2=NC3=C(N2)C=C(C=C3)C(=O)N)OC4=CC=C(C=C4)Cl
Outline: as §1

[3] = compound: C1=CC2=C(C=CC(=C2)/C=C\3/C(=O)NC(=NCC4=CC=CS4)S3)N=C1
Outline: as §1

[4] = compound: C1=CC2=NC=CN=C2C=C1/C=C/3\C(=O)NC(=O)S3
Outline: as §1

[5] = compound: C1=CC=C(C=C1)C2=NC(=C(N2)C3=CC=NC=C3)C4=CC(=C(C=C4)Cl)O
Outline: as §1

[6] = compound: C1=CC=C2C(=C1)C3=NNC4=CC=CC(=C43)C2=O
Outline: as §1

[7] = compound: C1CCN(C1)C(=O)NC2=CC=CC(=C2)NC3=NC=C(C(=N3)NCCC4=CN=CN4)Br
Outline: as §1

[8] = compound: C1CN(CCC1(CC2=CC=C(C=C2)Cl)N)C3=NC=NC4=C3C=CN4
Outline: as §1

IRAK-1-4 Inhibitor I = compound: C1COCCN1CCN2C3=CC=CC=C3N=C2NC(=O)C4=CC(=CC=C4)[N+](=O)[O-] [IRAK-1-4 Inhibitor I]
Outline: as §1

Measured: log2 fold change

MORF4L1 isoform 2 (UniProt Q9UBU8)
inactive: erlotinib 0.028 | [1] 0.06 | [2] 0.046 | [3] -0.027 | [4] -0.032 | [5] -0.005 | [6] 0.017 | [7] -0.04 | [8] -0.01 | IRAK-1-4 Inhibitor I 0.013

MGAT5 (UniProt Q09328)
inactive: erlotinib 0.037 | [1] 0.03 | [2] 0.087 | [3] 0.044 | [4] 0.078 | [5] -0.003 | [6] 0.132 | [7] -0.03 | [8] 0.066 | IRAK-1-4 Inhibitor I -0.05

MIF (UniProt P14174)
UniProt P14174, sequence (P14174 whole entry, looked up): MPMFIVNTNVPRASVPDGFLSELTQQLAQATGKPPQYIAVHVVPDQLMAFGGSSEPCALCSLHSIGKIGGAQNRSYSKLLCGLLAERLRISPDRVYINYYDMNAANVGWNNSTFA
inactive: erlotinib 0.006 | [1] 0.003 | [2] -0.021 | [3] -0.045 | [4] -0.007 | [5] -0.009 | [6] 0.047 | [7] -0.023 | [8] 0.032 | IRAK-1-4 Inhibitor I 0.058

LARP4B (UniProt Q92615)
UniProt Q92615, sequence (Q92615 whole entry, looked up): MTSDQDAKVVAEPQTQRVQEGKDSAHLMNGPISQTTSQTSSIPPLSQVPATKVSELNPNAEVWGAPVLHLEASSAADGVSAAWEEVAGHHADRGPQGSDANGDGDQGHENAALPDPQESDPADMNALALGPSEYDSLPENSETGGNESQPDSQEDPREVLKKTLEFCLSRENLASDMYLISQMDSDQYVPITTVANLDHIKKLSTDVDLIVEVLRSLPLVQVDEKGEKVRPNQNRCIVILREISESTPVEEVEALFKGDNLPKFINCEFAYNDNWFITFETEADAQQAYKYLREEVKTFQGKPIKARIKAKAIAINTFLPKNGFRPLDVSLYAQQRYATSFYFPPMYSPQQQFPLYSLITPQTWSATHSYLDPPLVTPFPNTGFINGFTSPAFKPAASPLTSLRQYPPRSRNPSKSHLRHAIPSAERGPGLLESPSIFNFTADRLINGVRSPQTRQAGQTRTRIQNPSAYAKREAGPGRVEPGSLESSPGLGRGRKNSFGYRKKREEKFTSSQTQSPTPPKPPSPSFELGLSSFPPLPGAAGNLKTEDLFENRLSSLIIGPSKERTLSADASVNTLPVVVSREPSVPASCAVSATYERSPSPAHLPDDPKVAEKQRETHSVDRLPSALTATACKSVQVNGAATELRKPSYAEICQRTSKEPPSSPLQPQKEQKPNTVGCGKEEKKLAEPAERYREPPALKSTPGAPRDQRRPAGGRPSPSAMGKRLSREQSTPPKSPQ
inactive: erlotinib -0.019 | [1] 0.013 | [2] -0.027 | [3] -0.005 | [4] 0.009 | [5] -0.021 | [6] 0.033 | [7] 0.012 | [8] -0.033 | IRAK-1-4 Inhibitor I -0.025

MED13L (UniProt Q71F56)
inactive: erlotinib 0.048 | [1] -0.049 | [2] 0.03 | [3] 0.024 | [4] 0.034 | [5] -0.014 | [6] -0.035 | [7] 0.024 | [8] 0.013 | IRAK-1-4 Inhibitor I 0.061

KPNA4 (UniProt O00629)
UniProt O00629, sequence (O00629 whole entry, looked up): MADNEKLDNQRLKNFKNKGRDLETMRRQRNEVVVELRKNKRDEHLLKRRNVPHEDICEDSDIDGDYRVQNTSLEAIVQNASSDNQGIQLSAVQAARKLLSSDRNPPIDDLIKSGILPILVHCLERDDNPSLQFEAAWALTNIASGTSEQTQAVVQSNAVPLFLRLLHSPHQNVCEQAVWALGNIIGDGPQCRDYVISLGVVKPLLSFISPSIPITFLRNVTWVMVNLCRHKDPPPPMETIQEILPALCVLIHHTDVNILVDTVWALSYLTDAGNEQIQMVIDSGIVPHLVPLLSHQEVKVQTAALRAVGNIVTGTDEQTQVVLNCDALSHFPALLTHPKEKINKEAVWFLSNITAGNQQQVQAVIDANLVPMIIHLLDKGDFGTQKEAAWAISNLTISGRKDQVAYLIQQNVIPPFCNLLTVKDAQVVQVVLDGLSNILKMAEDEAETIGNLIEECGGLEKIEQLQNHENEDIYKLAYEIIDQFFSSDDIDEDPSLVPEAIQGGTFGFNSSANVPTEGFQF
inactive: erlotinib -0.015 | [1] -0.037 | [2] 0.046 | [3] 0.022 | [4] -0.014 | [5] -0.013 | [6] -0.007 | [7] -0.045 | [8] -0.012 | IRAK-1-4 Inhibitor I 0.038

MAPK1 (UniProt P28482)
UniProt P28482, sequence (P28482 whole entry, looked up): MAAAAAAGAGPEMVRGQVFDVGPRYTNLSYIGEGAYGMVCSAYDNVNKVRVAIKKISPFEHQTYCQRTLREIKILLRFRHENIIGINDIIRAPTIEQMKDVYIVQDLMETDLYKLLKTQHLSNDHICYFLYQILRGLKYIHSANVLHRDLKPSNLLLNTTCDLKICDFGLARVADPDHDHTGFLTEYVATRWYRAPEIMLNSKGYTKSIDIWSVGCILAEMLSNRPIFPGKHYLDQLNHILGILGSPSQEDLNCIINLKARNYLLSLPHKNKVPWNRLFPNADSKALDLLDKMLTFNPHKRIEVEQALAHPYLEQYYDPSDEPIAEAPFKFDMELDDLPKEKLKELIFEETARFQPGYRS
inactive: erlotinib -0.021 | [1] -0.017 | [2] 0.001 | [3] 0.001 | [4] -0.016 | [5] -0.003 | [6] 0.065 | [7] 0.017 | [8] 0.009 | IRAK-1-4 Inhibitor I -0.009

MARK2 (UniProt E9PC69)
inactive: erlotinib 0.095 | [1] 0.132 | [2] 0.026 | [3] 0.056 | [4] -0.017 | [5] 0.024 | [6] -0.246 | [7] -0.18 | [8] -0.084 | IRAK-1-4 Inhibitor I -0.076

LTN1 isoform 3 (UniProt O94822)
UniProt O94822, sequence (O94822 whole entry, looked up): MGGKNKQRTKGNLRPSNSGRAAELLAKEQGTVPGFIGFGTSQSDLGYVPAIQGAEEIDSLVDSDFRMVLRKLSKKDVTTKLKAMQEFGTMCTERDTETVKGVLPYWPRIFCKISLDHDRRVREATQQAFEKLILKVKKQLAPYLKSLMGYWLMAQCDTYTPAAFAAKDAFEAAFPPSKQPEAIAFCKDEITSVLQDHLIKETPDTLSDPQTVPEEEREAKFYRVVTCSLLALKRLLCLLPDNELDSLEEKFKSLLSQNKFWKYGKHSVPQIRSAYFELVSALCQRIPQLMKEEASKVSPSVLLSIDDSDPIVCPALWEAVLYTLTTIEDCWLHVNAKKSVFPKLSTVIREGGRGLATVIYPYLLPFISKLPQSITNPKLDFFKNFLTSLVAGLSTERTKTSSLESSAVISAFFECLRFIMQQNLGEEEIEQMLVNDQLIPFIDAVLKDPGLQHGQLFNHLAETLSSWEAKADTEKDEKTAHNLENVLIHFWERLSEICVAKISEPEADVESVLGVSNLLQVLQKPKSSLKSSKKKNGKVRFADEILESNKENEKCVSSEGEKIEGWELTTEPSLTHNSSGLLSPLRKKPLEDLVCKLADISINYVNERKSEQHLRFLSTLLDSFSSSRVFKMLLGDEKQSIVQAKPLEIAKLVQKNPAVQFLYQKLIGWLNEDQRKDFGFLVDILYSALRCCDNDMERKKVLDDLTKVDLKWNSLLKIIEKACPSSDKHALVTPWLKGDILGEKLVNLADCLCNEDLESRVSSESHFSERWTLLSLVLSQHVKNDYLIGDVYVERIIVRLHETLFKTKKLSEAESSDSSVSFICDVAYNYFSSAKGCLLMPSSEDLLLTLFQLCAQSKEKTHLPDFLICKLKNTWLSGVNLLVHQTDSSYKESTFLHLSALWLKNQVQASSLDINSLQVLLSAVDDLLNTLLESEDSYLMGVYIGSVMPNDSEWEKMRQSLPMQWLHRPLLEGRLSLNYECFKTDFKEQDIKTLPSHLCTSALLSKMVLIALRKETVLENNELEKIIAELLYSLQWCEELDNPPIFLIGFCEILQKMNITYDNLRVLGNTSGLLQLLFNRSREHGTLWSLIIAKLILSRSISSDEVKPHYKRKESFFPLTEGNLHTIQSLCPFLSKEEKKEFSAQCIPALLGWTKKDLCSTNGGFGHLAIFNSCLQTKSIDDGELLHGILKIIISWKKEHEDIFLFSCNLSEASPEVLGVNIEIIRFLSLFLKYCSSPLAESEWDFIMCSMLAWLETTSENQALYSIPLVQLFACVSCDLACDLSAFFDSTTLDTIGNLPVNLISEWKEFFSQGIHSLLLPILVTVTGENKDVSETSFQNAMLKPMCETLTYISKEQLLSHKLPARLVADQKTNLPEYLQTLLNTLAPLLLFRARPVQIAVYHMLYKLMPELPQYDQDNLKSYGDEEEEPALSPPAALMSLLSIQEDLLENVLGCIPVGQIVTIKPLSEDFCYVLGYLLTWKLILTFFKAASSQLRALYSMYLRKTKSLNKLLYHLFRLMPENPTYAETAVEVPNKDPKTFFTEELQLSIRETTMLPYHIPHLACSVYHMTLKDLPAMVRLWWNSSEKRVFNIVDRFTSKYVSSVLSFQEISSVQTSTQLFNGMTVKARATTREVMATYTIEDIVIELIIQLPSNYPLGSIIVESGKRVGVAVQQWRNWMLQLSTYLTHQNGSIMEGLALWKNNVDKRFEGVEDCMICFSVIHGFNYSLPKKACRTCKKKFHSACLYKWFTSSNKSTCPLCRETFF
inactive: erlotinib 0.028 | [1] 0.021 | [2] -0.065 | [3] -0.005 | [4] 0.003 | [5] -0.022 | [6] -0.045 | [7] -0.019 | [8] 0.023 | IRAK-1-4 Inhibitor I 0.006

MED16 (UniProt Q9Y2X0)
UniProt Q9Y2X0, sequence (Q9Y2X0 whole entry, looked up): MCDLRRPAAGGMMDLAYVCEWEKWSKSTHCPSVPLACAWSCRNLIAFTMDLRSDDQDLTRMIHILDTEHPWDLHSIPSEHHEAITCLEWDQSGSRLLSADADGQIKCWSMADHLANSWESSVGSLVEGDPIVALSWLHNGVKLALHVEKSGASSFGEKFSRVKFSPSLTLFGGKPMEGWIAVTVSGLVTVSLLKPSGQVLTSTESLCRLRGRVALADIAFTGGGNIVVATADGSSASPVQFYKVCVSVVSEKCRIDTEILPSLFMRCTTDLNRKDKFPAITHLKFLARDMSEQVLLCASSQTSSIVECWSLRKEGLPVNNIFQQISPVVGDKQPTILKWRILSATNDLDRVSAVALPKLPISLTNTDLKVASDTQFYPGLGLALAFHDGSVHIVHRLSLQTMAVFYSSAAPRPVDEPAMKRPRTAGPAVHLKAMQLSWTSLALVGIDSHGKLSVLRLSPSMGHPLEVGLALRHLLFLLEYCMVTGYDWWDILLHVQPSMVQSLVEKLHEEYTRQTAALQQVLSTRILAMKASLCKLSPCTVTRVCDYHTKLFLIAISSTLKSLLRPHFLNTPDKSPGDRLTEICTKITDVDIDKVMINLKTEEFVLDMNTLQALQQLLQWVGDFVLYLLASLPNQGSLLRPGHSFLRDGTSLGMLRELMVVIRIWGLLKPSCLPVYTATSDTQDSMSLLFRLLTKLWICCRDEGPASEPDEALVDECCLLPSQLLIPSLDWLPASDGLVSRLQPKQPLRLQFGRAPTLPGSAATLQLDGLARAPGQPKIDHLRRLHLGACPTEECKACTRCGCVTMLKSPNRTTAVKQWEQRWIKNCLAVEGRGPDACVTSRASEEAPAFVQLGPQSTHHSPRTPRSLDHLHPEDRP
inactive: erlotinib 0.018 | [1] -0.033 | [2] 0.001 | [3] 0.019 | [4] -0.011 | [5] 0.008 | [6] -0.071 | [7] 0.01 | [8] -0.045 | IRAK-1-4 Inhibitor I -0.001

MAP2K3 isoform 3 (UniProt P46734)
UniProt P46734, sequence (P46734 whole entry, looked up): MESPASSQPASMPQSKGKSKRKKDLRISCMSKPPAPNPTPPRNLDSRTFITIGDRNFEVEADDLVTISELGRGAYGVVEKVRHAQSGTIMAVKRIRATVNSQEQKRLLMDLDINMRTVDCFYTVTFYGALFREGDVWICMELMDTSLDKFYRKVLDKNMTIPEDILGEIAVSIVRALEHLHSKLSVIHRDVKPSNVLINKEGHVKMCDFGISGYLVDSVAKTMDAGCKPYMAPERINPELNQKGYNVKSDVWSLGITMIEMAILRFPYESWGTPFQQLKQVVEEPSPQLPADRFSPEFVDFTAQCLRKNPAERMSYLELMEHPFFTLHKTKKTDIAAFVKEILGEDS
inactive: erlotinib 0.048 | [1] 0.061 | [2] 0.03 | [3] -0.063 | [4] 0.03 | [5] -0.037 | [6] 0.119 | [7] -0.006 | [8] 0.129 | IRAK-1-4 Inhibitor I 0.03

LRPPRC (UniProt P42704)
inactive: erlotinib 0.04 | [1] 0.028 | [2] -0.02 | [3] 0.048 | [4] 0.067 | [5] -0.004 | [6] -0.017 | [7] -0.012 | [8] 0.006 | IRAK-1-4 Inhibitor I 0.006

LZTS1 (UniProt Q9Y250)
inactive: erlotinib 0.182 | [1] 0.832 | [2] 0.291 | [3] -0.011 | [4] -0.12 | [5] 0.113 | [6] -0.075 | [7] -0.2 | [8] -0.07 | IRAK-1-4 Inhibitor I 0.055
